This is a sample that favours compounds with a hit; in the whole collection about 1.3% have one here.
Mito fusion yeast – qHTS Assay for Small Molecule Inhibitors of Mitochondrial Division or Activators of Mitochondrial Fusion; S. cerevisiae fusion-defective mutant growth rescue, CellTiterGlo 48 h; Potency, µM (series often up to 46.1 µM), without a hit: at the top dose growth rescue (activation), hits mostly activators; actives 0.23% (n = 320,000); AID 485298, 2010; note: potency is the fitted concentration of half-maximal effect; % of control where 0% means no effect; nearly all actives have a fitted effect of over 45% in size
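Yeast fusion mutant, YPEG (non-fermentable carbon), compound, 48 h at 37C non-permissive; CellTiterGlo added, 10 min RT, luminescence read. Rescued growth = division inhibition.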
BCR signal inh – qHTS Assay to Find Inhibitors of Chronic Active B-Cell Receptor Signaling; Potency, µM (doses to about 46.1 µM), for inactives: at the highest dose activity change, negative = inhibition, most hits filed as inhibitors; actives 0.05% (n = 340,000); ABC-DLBCL IkBa-CBG/CBR reporter, luminescence ratio, 4 h; active = well fitted inhibition curve with a large enough effect in the signal ratio, with a control signal flat, not every such curve was filed as active; inconclusive = small, poorly fitted or top-dose-only effect, or effect the other way, or a change in a side signal; the % refers to the signal ratio;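 note: potency is the fitted concentration of half-maximal effect; plate controls were basal doxycycline-induced cells for no effect and cells given 10 µM MG132 for full effect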
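TMD8 ABC-DLBCL cells carrying doxycycline-inducible green luciferase fused to IkappaBalpha plus unfused red luciferase were exposed to compounds (up to 46 uM) for 4 hrs at 37C. Activity came from the overlap-corrected green/red luminescence ratio.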
PTHR1 agonist – qHTS for PTHR1 Agonists: Primary Screen. Parathyroid hormone/parathyroid hormone-related peptide receptor (Homo sapiens), Q03431. HEK293 GP2 PTHR1 cells, GloSensor cAMP luminescence, 1 h. Potency, µM (top dose mostly 115 µM), without a hit: top-dose activation, most hits filed as activators. actives 0.075% (n = 410,000); note: potency is the fitted concentration of half-maximal effect; nearly all actives have a fitted effect of over 55% in size
Target sequence (Q03431 whole entry, looked up): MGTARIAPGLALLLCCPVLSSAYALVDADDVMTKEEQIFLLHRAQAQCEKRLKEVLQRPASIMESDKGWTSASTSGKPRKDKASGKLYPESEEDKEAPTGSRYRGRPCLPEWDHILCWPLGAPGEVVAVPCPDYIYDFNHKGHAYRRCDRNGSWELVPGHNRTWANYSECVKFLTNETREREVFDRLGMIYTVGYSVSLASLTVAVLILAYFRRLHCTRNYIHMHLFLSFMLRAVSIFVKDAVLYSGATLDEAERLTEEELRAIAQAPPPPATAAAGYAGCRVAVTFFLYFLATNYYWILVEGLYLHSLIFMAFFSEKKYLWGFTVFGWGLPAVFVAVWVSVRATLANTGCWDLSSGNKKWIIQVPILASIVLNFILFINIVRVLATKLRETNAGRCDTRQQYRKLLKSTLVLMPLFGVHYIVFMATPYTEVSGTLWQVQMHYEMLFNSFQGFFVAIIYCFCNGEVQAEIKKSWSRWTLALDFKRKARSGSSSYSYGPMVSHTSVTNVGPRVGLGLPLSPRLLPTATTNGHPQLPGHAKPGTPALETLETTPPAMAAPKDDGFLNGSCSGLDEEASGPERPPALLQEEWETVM
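HEK-293-derived GP2 cells expressing PTHR1 and a GloSensor cAMP reporter, 3,000/well, plated overnight, given luciferin plus IBMX (each 0.5 mM as added) for 1 h at 37 °C, then compound for 1 h at 37 °C. Luminescence was read after 15 min at room temperature.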
BRCA1 expr up – qHTS Assay to Identify Small Molecule Activators of BRCA1 Expression. MCF7-BRCA1-FFLuc reporter, luminescence, 48 h; response scale: scaled: vehicle 0%, 10 µM genistein 100%. Potency, µM (top dose mostly 46.1 µM), for the others: top-dose activation, hits mostly activators. actives 1.1% (n = 380,000); note: potency is the fitted concentration of half-maximal effect; nearly all actives have a fitted effect of over 80% in size
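Using MCF7 cells harboring a BRCA1 firefly luciferase reporter, plated 2 h before compound pinning, the screen measured luminescence after 48 h incubation. Responses were normalized to DMSO and 10 microM genistein, then fitted for concentration-effect.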
IL-2 act – qHTS of IL-2 Activators | IL-2 activation reporter assay, cell-based qHTS; stimulated with anti-CD3/CD4/CD28 beads; in transgenic mouse T cells | activation, % (series mostly up to about 46 µM) | actives 0.065% (n = 360,000) | AID 652025, 2013; in the data active = activation above about 50%; inconclusive = mostly about 30% to 49%; note: 0% is about no effect
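Screening format: compound pinned onto unstimulated transgenic mouse T cells, 60 min incubation, then anti-CD3/anti-CD4/anti-CD28 bead stimulation for 18 hours at 37 degrees C, followed by EGFP and DsRed detection.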
TCR act – Activators of T cell receptors: qHTS campaign; 330,000 tested, under 10 active; primary human leukocytes, anti-CD3, IL-2 HTRF, 48 h; Potency, µM (highest dose often 9.22 µM), inactives show at the highest dose activation of IL-2 secretion, hits mostly activators; note: % of control where 0% means no effect
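IL-2 release read by HTRF sandwich (Eu cryptate donor, d2 acceptor, 665 nm emission) after 48 hr exposure of primary human leukocytes to compound together with anti-CD3 beads in the absence of co-stimulatory signals.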
Active calls of the source: *; ! = not confirmed by another sample; [ ] = dose if it differs, or a comment. Unless noted, calls come from the whole dose curve; as a rule, active = well fitted curve in the direction sought with a large enough effect; inconclusive = small, poorly fitted or top-dose-only effect, or another doubt; inactive = no such curve, though single readings can be large; an effect the other way counts as inactive or inconclusive.

What do the screens show for `Oc1ccc(/C=N/Nc2ccc(C(F)(F)F)cn2)cc1`?
Mito fusion yeast: 0%; BCR signal inh: inconclusive; PTHR1 agonist: -32%; BRCA1 expr up: 6.3µM*; IL-2 act: 4; TCR act: -5%

Results for CC(C(O)c1ccc(O)cc1)N1CCC(Cc2ccccc2)CC1 (stereo not drawn) ?
Mito fusion yeast: 16µM*!; BCR signal inh: inconclusive; PTHR1 agonist: -17%; BRCA1 expr up: -9%; IL-2 act: 0; TCR act: -9%

What do the screens show for `COc1ccc(-n2nc(C(=O)NCC(=O)N3CCC(C)CC3)c3ccccc3c2=O)c(OC)c1`?
Mito fusion yeast: 9%; BCR signal inh: 1%; PTHR1 agonist: -79%; BRCA1 expr up: inconclusive; IL-2 act: -1; TCR act: 0%

Results for COCCn1c(C)cc(C(=O)CN2C(=O)NC3(CCCCCC3)C2=O)c1C ?
Mito fusion yeast: -1%; BCR signal inh: 0%; PTHR1 agonist: -16%; BRCA1 expr up: 5.6µM*; IL-2 act: -1; TCR act: 3%

Results for CC(C)Cn1c(=O)c2ccccc2n2c(CCC(=O)N3CCN(c4ccccc4)CC3)nnc12 ?
PTHR1 agonist: inactive

Results for CC(C)(C)c1ccc(NC(=O)C2CCCN(c3cnccn3)C2)cc1 (stereo not drawn) ?
Mito fusion yeast: 13µM*; BCR signal inh: 0%; PTHR1 agonist: -12%; BRCA1 expr up: 7%; IL-2 act: -3; TCR act: -6%

Results for Nc1ccc(OCc2ccccc2)cc1 ?
Mito fusion yeast: 5%; BCR signal inh: inconclusive; PTHR1 agonist: -21%; BRCA1 expr up: inconclusive; IL-2 act: -1; TCR act: -4%[46.1 µM]

Results for COc1ccc(-n2nc(C(=O)NCC(=O)N3CCOCC3)c3ccccc3c2=O)c(OC)c1 ?
Mito fusion yeast: 11%; BCR signal inh: 0%; PTHR1 agonist: inactive; BRCA1 expr up: 19%; IL-2 act: 2; TCR act: -27%

How did CCOC(=O)c1ccc(-c2ccc(/C=C(\C#N)C(=O)Nc3cccc(C)c3)o2)cc1 do in these assays?
BCR signal inh: 1%; PTHR1 agonist: inconclusive; BRCA1 expr up: -3%

How did Cc1cccc(Cn2cc(C(=O)Nc3ccc(F)c(C(F)(F)F)c3)ccc2=O)c1 do in these assays?
PTHR1 agonist: -32%

Results for COc1ccccc1CC(=O)NCc1csc(-c2cccs2)n1 ?
Mito fusion yeast: 1%; BCR signal inh: inconclusive; PTHR1 agonist: -14%; BRCA1 expr up: 11µM*; IL-2 act: 2; TCR act: -13%

How did COC(=O)Cn1c(C)c(/C=C/c2cc[n+](C)cc2)c2ccccc21 do in these assays?
Mito fusion yeast: -3%; BCR signal inh: 1%; PTHR1 agonist: inactive; BRCA1 expr up: -18%; IL-2 act: 222*; TCR act: 8%

How did Cc1ccccc1-c1cc(C(=O)Nc2sc(C(=O)OC(C)C)c(C)c2C#N)c2ccccc2n1 do in these assays?
Mito fusion yeast: 2%; BCR signal inh: inconclusive; PTHR1 agonist: -92%[57.5 µM]; BRCA1 expr up: -104%; IL-2 act: -2; TCR act: -33%

How did COc1ccc(C(=O)NC(=S)NC(C)C)cc1Br do in these assays?
Mito fusion yeast: -8%; BCR signal inh: -3%; PTHR1 agonist: -9%[57.5 µM]; BRCA1 expr up: 28%; IL-2 act: 0

How did Cc1ccc(CNC(=O)c2c(Nc3ccccc3C)sc(C(=O)c3ccc(F)cc3)c2N)cc1 do in these assays?
BCR signal inh: 22µM*; PTHR1 agonist: -50%

What do the screens show for `Cc1ccccc1Nc1sc(C(=O)c2ccccc2)c(N)c1C(=O)NCc1ccc(Cl)cc1`?
BCR signal inh: inconclusive; PTHR1 agonist: -23%

How did COc1ccc(NC(=O)CSc2ccc3c4c(cccc24)C(=O)c2ccccc2-3)cc1 do in these assays?
Mito fusion yeast: 1%; BCR signal inh: -21%; PTHR1 agonist: inactive; BRCA1 expr up: -10%; IL-2 act: 184*; TCR act: 0%

Results for CSCc1ccc(C(=O)Nc2ccc(C(N)=O)cc2)cc1 ?
Mito fusion yeast: 1%; BCR signal inh: -2%; PTHR1 agonist: -19%; BRCA1 expr up: 5.6µM*; IL-2 act: 0; TCR act: 10%

What do the screens show for `O=C1OC(c2ccccc2)=N/C1=C\N1CCCCC1`?
Mito fusion yeast: 0%; BCR signal inh: inconclusive; PTHR1 agonist: -8%[57.5 µM]; BRCA1 expr up: 7.9µM*; IL-2 act: -2; TCR act: 1%

What do the screens show for `CC1CCCCN1C(=O)CSc1nnc(-c2ccccc2F)o1` (stereo not drawn)?
Mito fusion yeast: 4%; BCR signal inh: inconclusive; PTHR1 agonist: -18%; BRCA1 expr up: 3.2µM*; IL-2 act: 1; TCR act: -5%

Results for O=C1NC(=S)SC1=Cc1cc(Br)ccc1O ?
PTHR1 agonist: inactive; BRCA1 expr up: -40%; IL-2 act: -1; TCR act: -3%

Results for C1=C(c2ccccc2)CCN(c2ncnc3nc[nH]c23)C1 ?
Mito fusion yeast: -1%; BCR signal inh: inconclusive; PTHR1 agonist: inactive; BRCA1 expr up: 0%; IL-2 act: -3; TCR act: 0%

How did CCC(C)NC(=O)/C=C/c1cccs1 (stereo not drawn) do in these assays?
Mito fusion yeast: -1%; BCR signal inh: inconclusive; PTHR1 agonist: inactive; BRCA1 expr up: 2%; IL-2 act: -2; TCR act: -2%[46.1 µM]

Results for COc1cc(C=C2CN(C)C(=O)C2=O)ccc1O ?
PTHR1 agonist: inactive; BRCA1 expr up: 6%; IL-2 act: 0

How did C=CCn1c(C)nc2c(sc3nc4c(cc32)COC(C)(C)C4)c1=O do in these assays?
Mito fusion yeast: -3%; BCR signal inh: inconclusive; PTHR1 agonist: inactive; BRCA1 expr up: 6.3µM*; IL-2 act: 0; TCR act: 0%

What do the screens show for `Cc1ccc(CNC(=O)C(Cc2ccccc2)NS(=O)(=O)c2ccc(Br)s2)cc1` (stereo not drawn)?
Mito fusion yeast: 18µM*; BCR signal inh: inconclusive; PTHR1 agonist: -22%; BRCA1 expr up: -55%; IL-2 act: -4; TCR act: -2%

How did COc1ccccc1OCC(=O)Nc1sc2c(c1C(N)=O)CCC2 do in these assays?
BCR signal inh: inconclusive; PTHR1 agonist: -30%; BRCA1 expr up: 5µM*; IL-2 act: 0

Results for O=[N+]([O-])c1ccc2nc(N3CCCC3)sc2c1 ?
Mito fusion yeast: 0%; BCR signal inh: 4%; PTHR1 agonist: -30%; BRCA1 expr up: 8.9µM*; IL-2 act: 1; TCR act: 0%

Screening results as filed in PubChem.
